According to PubChem BioAssay (NCI):
This is part of a sample that, as a whole, favours compounds with a hit. Of some 83,000 tested, about 20% had one in any assay.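 Testing used 96-well plates and a 48-hour single-concentration exposure. Example: -40 means 40% of the starting cells died.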 Unmarked numbers belong to inactive results. Calls of active or inactive are those of the source. Rule for the calls: active = growth percent below 10; inactive = the rest.

Tests used:
Experiment in all cases: NCI-60 one-dose screen, 48 h (100 = growth as untreated, 0 = no growth, -100 = all killed)
SK-MEL-2 melanoma = details: 10 µM unless noted
EKVX NSCLC = details: 10 µM unless noted
SN12C renal = details: 10 µM unless noted
UO-31 renal = details: 10 µM unless noted
TK-10 renal = details: 10 µM unless noted
ACHN renal = details: 10 µM unless noted
CAKI-1 renal = details: 10 µM unless noted
A498 renal = details: 10 µM unless noted
CCRF-CEM leukemia = details: 10 µM unless noted
MOLT-4 leukemia = details: 10 µM unless noted
SR leukemia = details: 10 µM unless noted
RPMI-8226 leukemia = details: 10 µM unless noted
OVCAR-8 ovarian = details: 10 µM unless noted
OVCAR-5 ovarian = details: 10 µM unless noted
OVCAR-4 ovarian = details: 10 µM
SK-OV-3 ovarian = details: 10 µM unless noted
IGROV1 ovarian = details: 10 µM unless noted
OVCAR-3 ovarian = details: 10 µM unless noted
HS 578T breast = details: 10 µM unless noted
NCI/ADR-RES ovarian = details: 10 µM unless noted

Row | SMILES | growth (SK-MEL-2 melanoma) [%] | growth (EKVX NSCLC) [%] | growth (SN12C renal) [%] | growth (UO-31 renal) [%] | growth (TK-10 renal) [%] | growth (ACHN renal) [%] | growth (CAKI-1 renal) | growth (A498 renal) | growth (CCRF-CEM leukemia) | growth (MOLT-4 leukemia) | growth (SR leukemia) | growth (RPMI-8226 leukemia) | growth (OVCAR-8 ovarian) [%] | growth (OVCAR-5 ovarian) | growth (OVCAR-4 ovarian) [%] | growth (SK-OV-3 ovarian) [%] | growth (IGROV1 ovarian) [%] | growth (OVCAR-3 ovarian) [%] | growth (HS 578T breast) [%] | growth (NCI/ADR-RES ovarian) [%]
1 | O=[N+]([O-])c1cccc(N=NNc2cccc([N+](=O)[O-])c2)c1 | 104 | 84.6 | 89.5 | 80 | 69.7 | 95.7 | 87.5% | -2.16% (active) | 84.3% | 82.7% | 95.1% | 86% | 99.5 | 94.6% | 88.7 | 104 | 125 | 101 | 101 | 94.4
2 | CCn1cc(-c2ccnc(NCCNS(=O)(=O)c3ccc(Br)cc3)c2)c(-c2cccc(OC)c2)n1 | 90.8 | 77 | 77 | 45.6 | 83.2 | 82.6 | 66.1% | 66.2% | 43.2% | 34.8% | 42.2% | 25% | 63.5 | 97.6% | 55.3 | 76.6 | 60.8 | 78.3 | 78.5 | 73.9
3 | CC(C)C1=NOC(=O)C1=Cc1cn(-c2ccccc2)nc1-c1ccc(Br)cc1 | 87 | 93.3 | 84.8 | 67.9 | 91.5 | 81.5 | 62.9% | 57% | 2.56% (active) | -15.7% (active) | -23.1% (active) | -29.6% (active) | 80.8 | 100% | 98.8 | 99.9 | 72.5 | 85.4 | 70.4 | 101
4 | CN(C)c1ccc(N=Nc2ccc3ccccc3c2)cc1 | 98.7 | 83.5 | 87 | 57 | 91.4 | 87.8 | 91.4% | 88.5% | 72% | 80.8% | 61.8% | 79.7% | 98.2 | 104% | 76.7 | 96 | 77.8 | 88.7 | 98.4 | 98.1
5 | c1nc(N2CCOCC2)c2[nH]ccc2n1 | 96 | 103 | 104 | 87.6 | 95.3 | 109 | 103% | 96.3% | 107% | 94% | 92% | 94.1% | 106 | 116% | 106 | 110 | 112 | 118 | 96.7 | –
6 | O=C1COCCN1c1ccc(NCc2cn(Cc3ccccc3)c3ccccc23)cc1 | 97.6 | 94.4 | 96.2 | 63 | 12.3 | 101 | -9.69% (active) | -88.4% (active) | 96.4% | 102% | 58.3% | 86.8% | 93.7 | -23.8% (active) | 62.6 | 34.3 | 15.5 | 80.9 | 89.4 | 101
7 | COc1cc2c(=O)[nH]c3cc([N+](=O)[O-])ccc3c2cc1[N+](=O)[O-] | 86.1 | 48.3 | 52.6 | 19.6 | 52.1 | 21.8 | 45.7% | -2.09% (active) | 46.5% | 9.72% (active) | 32.2% | 57.2% | 45.9 | 74.1% | 54.1 | 77.4 | 41.5 | 63.7 | 66.6 | 48.7
8 | COc1ncnc2c(-c3ccccc3)cn(COCc3ccccc3)c12 | 34.5 | 41.4 | 66.6 | 44.2 | 43.1 | 51 | 64.3% | 51.9% | 41.1% | 7.9% (active) | 18.2% | 29.2% | 26.6 | 110% | 54.4 | 82.7 | 71 | 62.8 | 81.2 | –
